Experimental findings from PubChem BioAssay (NCI) are described below.

About 83,000 compounds went through this panel and 20% of them were active in at least one assay; those are over-represented in the sample as a whole.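 Negative percent growth values reflect cell death: -40 means 40% of the cells present at the start died, and -100 means all died.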 A number with no mark means an inactive call. Calls of active or inactive are those of the source. How the source made its calls: active means growth percent below 10; inactive means the rest.

Test systems include NCI-H23 lung; NCI-H226 lung; NCI-H322M lung; HOP-62 NSCLC; NCI-H460 lung; HOP-92 NSCLC; NCI-H522 lung; A549/ATCC NSCLC; COLO 205 colon; DU-145 prostate; K-562 leukemia; MALME-3M melanoma; MDA-MB-231 breast; RXF 393 renal; SF-268 CNS; SF-295 CNS; SF-539 CNS; UACC-257 melanoma; M14 melanoma; 786-0 renal.
Common to all, as to experiment: NCI-60 one-dose screen, 48 h (100 = growth as untreated, 0 = no growth, -100 = all killed)
Holding throughout (settings): 10 µM unless noted

For the compound `CNC(=O)Nc1ccc(-c2nc(N3CCOCC3)nc3c2cnn3C2CCOCC2)cc1`, the growth in the test with NCI-H23 lung was 17.5%; in the test on NCI-H226 lung it was -12.4% (active); in the test with NCI-H322M lung, -9.52% (active); in the test with HOP-62 NSCLC it was -11% (active); in the test on NCI-H460 lung, 11.8%; with HOP-92 NSCLC, -27.6% (active). Moreover, the growth is -0.372% (active) in the test with NCI-H522 lung; -1.33% (active) with A549/ATCC NSCLC; 5.84% (active) with COLO 205 colon; 9.63% (active) in the test on DU-145 prostate; 20.1% in the test on K-562 leukemia; -37.6% (active) in the test with MALME-3M melanoma. In addition, the growth in the test on MDA-MB-231 breast is 5.07% (active); in the test with RXF 393 renal, -35.3% (active); in the test on SF-268 CNS it was 15.7%; in the test on SF-295 CNS it was -45% (active); in the test on SF-539 CNS, -24.4% (active); in the test with UACC-257 melanoma, -24.9% (active). Further, the growth in the test with M14 melanoma was -12.1% (active).
As to `CO[C@@H]1[C@H](N(C)C(=O)c2ccccc2)C[C@@H]2O[C@]1(C)n1c3ccccc3c3c4c(c5c6ccccc6n2c5c31)C(=O)NC4=O`, the growth in the test with NCI-H23 lung is 44.2%; with NCI-H226 lung, 29%; with NCI-H322M lung, 38.9%; with HOP-62 NSCLC, 28.5%; with NCI-H460 lung it was 48.2%; in the test on HOP-92 NSCLC it was 4.48% (active). Further, the growth with NCI-H522 lung is 21.2%; in the test on A549/ATCC NSCLC, 27.3%; in the test on COLO 205 colon it was 2.3% (active); in the test with DU-145 prostate it was 50.1%; in the test with K-562 leukemia, 52.4%; in the test on MALME-3M melanoma, 38.5%. Further, the growth was 41.7% in the test with MDA-MB-231 breast; -37.8% (active) in the test on RXF 393 renal; 48.2% with SF-268 CNS; 42.5% in the test on SF-295 CNS; 13.6% with SF-539 CNS; 61.5% in the test with UACC-257 melanoma. Also, the growth in the test on M14 melanoma is 37.1%.
For `COc1cc(C2CC(c3cccc(Nc4ccncc4)c3)=NN2c2ccc(Cl)cc2)cc(OC)c1OC` (stereo not given), the growth in the test with NCI-H23 lung is 79.9%; in the test on NCI-H226 lung, 84.3%; in the test with NCI-H322M lung, 65.1%; in the test with HOP-62 NSCLC, -44.4% (active); in the test with NCI-H460 lung, -73.8% (active); in the test on HOP-92 NSCLC, 25.1%. Also, the growth in the test on NCI-H522 lung was -46.1% (active); with 786-0 renal, 104%; with COLO 205 colon, -63.1% (active); in the test with DU-145 prostate it was -17.5% (active); with K-562 leukemia, -0.526% (active); in the test on MALME-3M melanoma, -85.2% (active). In addition, the growth in the test on MDA-MB-231 breast is 24.8%; in the test with SF-268 CNS, 44.5%; with SF-295 CNS, -55.1% (active); in the test on SF-539 CNS it was 68.3%; with UACC-257 melanoma, -6.07% (active); in the test with M14 melanoma it was 101%.
Consider `COc1cc(NCCCN(CC(C)C)C2CCCC2)c2ncccc2c1`, for which the growth in the test on NCI-H23 lung is 62.5%; in the test with NCI-H226 lung, 58.3%; in the test on NCI-H322M lung it was 101%; in the test with HOP-62 NSCLC, 82.9%; with NCI-H460 lung, 54.8%; in the test with HOP-92 NSCLC it was 59.5%. The growth is 60% with NCI-H522 lung; 58.2% in the test on 786-0 renal; 65.1% with COLO 205 colon; 83.4% in the test with DU-145 prostate; 39.2% with K-562 leukemia; 92.1% in the test with MALME-3M melanoma. Further, the growth in the test with MDA-MB-231 breast is 74.8%; in the test on SF-268 CNS it was 87.5%; with SF-295 CNS it was 87.4%; with SF-539 CNS, 88.8%; in the test on UACC-257 melanoma it was 89.4%; with M14 melanoma it was 85.7%.
Regarding `CC1=CC[C@@H]2CC[C@]3(C)[C@H](CC[C@@H]4[C@@]5(C)CCCNC(C)(C)[C@@H]5CC[C@]43C)[C@H]2[C@@H]1C`, the growth with NCI-H23 lung is 63.1%; with NCI-H226 lung, 107%; in the test on NCI-H322M lung it was 20.7%; with HOP-62 NSCLC, 105%; in the test on NCI-H460 lung it was -70.4% (active); in the test with HOP-92 NSCLC it was 23.8%. The growth with NCI-H522 lung is 96.1%; in the test on A549/ATCC NSCLC it was -14% (active); with 786-0 renal it was -72.5% (active); in the test on COLO 205 colon, -93.5% (active); in the test with DU-145 prostate it was -7.26% (active); in the test on MALME-3M melanoma it was 3.21% (active). The growth in the test on MDA-MB-231 breast was -7.94% (active); in the test on SF-268 CNS it was 40.2%; in the test on SF-295 CNS, -35.2% (active); in the test with SF-539 CNS, 77.5%; with UACC-257 melanoma it was 76.7%; in the test with M14 melanoma it was 15.5%.
With `O=C(CN1CCOCC1)Nc1ccc2ncnc(Nc3ccc(OCc4cccc(F)c4)c(Cl)c3)c2c1`, the growth in the test with NCI-H23 lung is 89.6%; in the test on NCI-H226 lung, 85.1%; with NCI-H322M lung, 20.9%; in the test on HOP-62 NSCLC it was 84.5%; in the test on NCI-H460 lung, 67.5%; in the test with HOP-92 NSCLC, 60%. Further, the growth is 25.2% with NCI-H522 lung; 66.2% with 786-0 renal; 66.7% in the test on COLO 205 colon; 50.5% in the test on DU-145 prostate; 43.9% with K-562 leukemia; 83.7% in the test with MALME-3M melanoma. In addition, the growth in the test with MDA-MB-231 breast was 71%; with SF-268 CNS, 68.7%; in the test with SF-295 CNS it was 73.9%; with SF-539 CNS, 75.3%; in the test with UACC-257 melanoma it was 87.9%; in the test with M14 melanoma, 68.5%.
`O=C(O)c1ccc[n+](CC(=O)N2CCN(c3cc4c(cc3F)c(=O)c(C(=O)O)cn4C3CC3)CC2)c1`: the growth in the test on NCI-H23 lung is 87.7%; with NCI-H226 lung, 93.7%; in the test with NCI-H322M lung, 103%; with HOP-62 NSCLC, 105%; in the test with NCI-H460 lung, 95.6%; in the test on HOP-92 NSCLC it was 109%. For the same compound, the growth was -86.6% (active) with NCI-H522 lung; 106% in the test with A549/ATCC NSCLC; 58.9% with 786-0 renal; 45.4% with COLO 205 colon; 96.1% in the test on DU-145 prostate; -34% (active) in the test with MALME-3M melanoma. Further, the growth with MDA-MB-231 breast is 98.3%; in the test with SF-268 CNS it was 70.1%; with SF-295 CNS, 116%; in the test on SF-539 CNS it was 69.1%; in the test with UACC-257 melanoma it was 80.1%; with M14 melanoma, 64.6%.
As for `CCCCCCCC(=O)Nc1nc2[nH]c(CN3CCN(Cc4cccc(I)c4)CC3)c(CN3CCN(Cc4cccc(I)c4)CC3)c2c(=O)[nH]1`, the growth was -24.5% (active) in the test with NCI-H23 lung; 66.4% in the test on NCI-H226 lung; -60% (active) in the test with NCI-H322M lung; -88.6% (active) with HOP-62 NSCLC; -75% (active) in the test on NCI-H460 lung; -67.3% (active) with HOP-92 NSCLC. The growth with NCI-H522 lung was -58.8% (active); in the test on 786-0 renal it was -98% (active); in the test with COLO 205 colon, -81.2% (active); in the test with DU-145 prostate it was -83.5% (active); in the test with K-562 leukemia, -43.8% (active); with MALME-3M melanoma it was -49.9% (active). For the same compound, the growth is -89.8% (active) with MDA-MB-231 breast; -96.1% (active) with RXF 393 renal; -82.9% (active) in the test with SF-268 CNS; -69.5% (active) in the test with SF-295 CNS; -89.4% (active) in the test with SF-539 CNS; -33% (active) in the test on UACC-257 melanoma. The growth with M14 melanoma was -56.6% (active).
As to `Cn1c2c(Cl)c(Cl)ccc2c2cc(N)[nH]c(=O)c21`, the growth with NCI-H23 lung was 76.2%; in the test with NCI-H226 lung, 59.2%; in the test with NCI-H322M lung, 103%; in the test with HOP-62 NSCLC, 51.3%; in the test with NCI-H460 lung it was 81.9%; in the test with HOP-92 NSCLC, 29.9%. Also, the growth in the test on NCI-H522 lung was 92.4%; with A549/ATCC NSCLC it was 15.1%; in the test on 786-0 renal it was 70.2%; in the test on COLO 205 colon it was 92.1%; in the test with DU-145 prostate, 84.2%; with MALME-3M melanoma, 102%. Besides, the growth in the test on MDA-MB-231 breast is 68.5%; with SF-268 CNS it was 80.9%; with SF-295 CNS, 53.7%; in the test on SF-539 CNS, 82.8%; with UACC-257 melanoma, 97.9%; with M14 melanoma it was 97.8%.
